Compound activity: PubChem, National Center for Advancing Translational Sciences (NCATS)
Compounds with a hit are over-represented: about 8.8% of the library has one in this group of screens.
HT1080 IDH1KD tx = toxicity to HT-1080 IDH1 knockdown cells (counter line); HT-1080 IDH1 knockdown viability, ATP luminescence, 48 h; Potency, µM (titrated, usually from 46.1 µM), actives largely listed as cytotoxic; 360,000 compounds, 2% hits; AID 686971
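HT-1080-IDH1KD cells (IDH1 knocked down), 750/well in RPMI with 5% FBS, treated with compound 48 h at 37 degrees C. Viability by CellTiter-Glo luminescence, normalised to DMSO and no-cell wells; concentration-response curves classed.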
IL1B secr inh = blocks inflammasome-driven IL-1 beta release; AID 743279; THP-1 LPS/ATP IL-1B secretion, AlphaLISA, 16 h; active compounds read low; activity change, % at 57.5 µM; 360,000 compounds, 4.7% hits; in the data active = activity change below about -50%; inconclusive = mostly about -30% to -49%
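Secreted IL-1B measured by AlphaLISA bead assay after 16 h compound exposure of THP-1 cells; compounds (final up to 57.5 uM) added 1 h before LPS (250 ng/mL) and ATP (1.25 mM) stimulation; lower signal means less secretion.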
HT1080-NT tox = kills 2HG-producing HT-1080-NT fibrosarcoma cells; HT-1080-NT fibrosarcoma viability, CellTiter-Glo ATP luminescence, 48 h; Potency, µM (titrated, usually from 46.1 µM), most hits filed as cytotoxic; 360,000 compounds, 1.6% hits; AID 686970;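 note: NT is the 2HG producing partner of a matched IDH1 knockdown line; nearly all actives have a fitted effect of over 55% in size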
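750 cells/well, RPMI + 5% FBS; 2 h settle, compound pin-transfer, 48 h at 37 degrees C. CellTiter-Glo 10 min RT, luminescence. Normalized to DMSO and media-only wells.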
KB-3-1 cytotox = kills parental KB-3-1 adenocarcinoma cells; KB-3-1 viability, CellTiter-Glo ATP luminescence, 72 h; Potency, µM (top dose mostly 46.1 µM), most hits filed as cytotoxic; 400,000 compounds, 1.4% hits; note: nearly all actives have a fitted effect of over 60% in size
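Viability of parental KB-3-1 cells, measured by CellTiter-Glo luminescence, followed a 72 h incubation at 37 °C with pinned compounds in phenol-red-free DMEM containing 10% FBS.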
KB-V1 cytotox = KB-V1 MDR subline cytotoxicity; KB-V1 MDR cells viability, CellTiter-Glo, 72 h; Potency, µM (titrated, usually from 46.1 µM), most hits filed as cytotoxic; 400,000 compounds, 3.4% hits; AID 1347076; note: nearly all actives have a fitted effect of over 60% in size
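Potencies derive from concentration-effect curves fitted to normalized luminescence (CellTiter-Glo) of KB-V1 cells treated for 72 h at 37 degrees C in phenol-red-free DMEM containing 10% FBS.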
Numbers stand for hits; 0 = inactive; ? = inconclusive; - = not tested or not shown; ! = a repeat was not active; [ ] = dose if it differs, or a comment. Unless noted, calls come from the whole dose curve; as a rule, active = well fitted curve in the direction sought with a large enough effect; inconclusive = small, poorly fitted or top-dose-only effect, or another doubt; inactive = no such curve, though single readings can be large; an effect the other way counts as inactive or inconclusive.

SMILES	HT1080 IDH1KD tx	IL1B secr inh	HT1080-NT tox	KB-3-1 cytotox	KB-V1 cytotox
Cc1cn(C)c(CC(=O)NCc2cccc(Cl)c2)c1C(=O)O	-	-	-	0	?
Nc1nc(-c2cc(O)ccc2[N+](=O)[O-])cc(-c2ccccc2)c1[N+](=O)[O-]	0	0	?	0	0
Nc1nonc1C(=O)NCCNCc1cc(Br)ccc1OCc1ccccc1F	0	-56	0	?	?
C[n+]1ccnc2ccccc21	-	-	-	4.11µM	10.3µM
c1ccc(-c2csc3ncnc(N4CCc5ccccc5C4)c23)cc1	0	0	0	?	16µM
CCOC(=O)c1c(NC(=O)CSc2nnc(C)s2)sc2c1CCC(C)C2 (stereo not drawn)	0[9.24 µM]	0	0	0	10µM
Cc1cc(SCC(=O)Nc2cccc(S(=O)(=O)NC3=NCCCCC3)c2)nc2ccccc12	0	-57	0	?	?
COc1ccc(-c2ccc(=O)n(Cc3ccccc3)n2)cc1	0	0	0	0	0
COc1ccc(NC(=O)Cc2c(F)cccc2Cl)c(OC)c1	0	0	0	0	?
NS(=O)(=O)c1ccc(Nc2nc(-c3ccc(F)cc3)cs2)cc1	15µM	-88	?	0	0
Cc1ccc(CN2COc3c(Cl)cc4c(-c5ccccc5)cc(=O)oc4c3C2)cc1	-	-	-	0	0
CC(C)(C)OC(=O)C[C@H]1C/C=C\C[C@@H](CC(=O)N[C@H](CO)Cc2ccccc2)C(=O)N2CCC[C@H]2COC1=O	0	0	0	0	0
O=[N+]([O-])c1ccc(Cl)c(S(=O)(=O)N2CCCCCC2)c1	0	0	0	0	?
COC(=O)C(NNc1ccccc1)(NC(=O)c1ccc(F)cc1)C(F)(F)F (stereo not drawn)	?	0	0	?	23.1µM
O=C(/C=C/c1ccccc1)NC(=S)Nc1ccc(N2CCOCC2)c(Cl)c1	0	0	0	0	0
C[C@@H]1CCCCO[C@H](CN(C)C(=O)Nc2ccc(C(F)(F)F)cc2)[C@@H](C)CN([C@H](C)CO)C(=O)c2cc(NC(=O)c3ccncc3)ccc2O1	0	0	0	0	?
Cn1ncc(Br)c1C(=O)N1CCCCCC1	0	0	0	0	0
CC(C)(C)OC(=O)N1CCN(C(=O)c2[nH]cnc2C(=O)Nc2ccc(Cl)cc2)CC1	0	-52	0	0	0
Cc1ccc(N(C(=O)Cn2nnc(-c3ccc(F)cc3)n2)C(CC(C)C)C(=O)NCC2CCCO2)cc1 (stereo not drawn)	0	0	0	0	?
Cc1ccc(C(=O)C(c2ccccc2)N2Cc3ccccc3C2=N)cc1 (stereo not drawn)	?	-81	?	?	?
NC(=S)N=Nc1c(O)n(Cc2ccc(F)cc2)c2ccccc12	0	0	0	0	0
Cc1cc(C(=S)N2CCOCC2)c(C)n1-c1ccc(Cl)cc1	0	0	0	0	?
COc1ccc(Cl)cc1NC(=O)c1noc2c1CCc1ccccc1-2	-	-	-	0	0
COc1ccc2c(=O)cc(CO)oc2c1	0	0	0	0	0
CC1(C)CC(NNCCC#N)=CC(=[N+]2CCCC2)C1	0	0	0	0	0
SMILES	HT1080 IDH1KD tx	IL1B secr inh	HT1080-NT tox	KB-3-1 cytotox	KB-V1 cytotox
O=CNc1cc(-c2ccc(C(=O)NC3CC3)cc2)cn2c(-c3ccccc3)cnc12	5.8µM	?	6.5µM	?	?
CCN1CCN(CCNC(=O)c2ccc(/C=C3/Sc4ccccc4N(Cc4cccc(Cl)c4)C3=O)cc2)CC1	?	-99	15µM	?	?
COc1ccccc1CN(C)C(=O)CN1CCN(C(=O)c2cccs2)CC1	0	0	0	0	0
CC(C)[C@H](NC(=O)c1ccco1)C(=O)NC12CC3CC(CC(C3)C1)C2	0	0	0	0	0
O=C(CSc1nnnn1-c1ccc2c(c1)OCCO2)Nc1nc2c(s1)CCCC2	0	?	?	0	16µM
CC(=O)N1CCc2cc(S(=O)(=O)NCCCN3CCCCC3)ccc21	0	0	0	0	?
CCc1nc2ccc(C(=O)NCCOc3ccc(OC)cc3)cn2c1N(CCC(C)C)CCN(C)C	21µM	-64	?	0	0
O=C(OCC(O)C(O)C(O)C(SCc1ccccc1)SCc1ccccc1)c1ccccc1 (stereo not drawn)	?	-72	0	0	0
OCc1cc(C(O)CNCCCCCCOCCCCc2ccccc2)ccc1O (stereo not drawn)	?	0	16µM	0	0
Cc1cccc(OCCSc2nncn2C)c1	0	0	0	0	0
COc1ccc(-c2cc(NC=O)c3ncc(-c4cc(OC)c(OC)c(OC)c4)n3c2)cc1	?	0	?	?	0.046µM
Cc1ccc(-c2cc(C(=O)N3CCN(S(=O)(=O)c4ccc(Br)cc4)CC3)[nH]n2)c(C)c1	-	-	-	0	0
COc1cccc(NC(=O)c2ccccc2-c2nc(-c3ccc(F)cc3)no2)c1	0	0	0	0	18µM
CCCCCCSc1cc(-c2nc3ccc(C)cn3c2NCCCC)ccc1OC	0	-71.8	0	0	?
Cn1c(SCC(=O)N2CCN(c3ccccc3)CC2)nnc1-c1cc2ccccc2o1	0	0	0	23µM	0
CCC(C)[C@H](NC(=O)N1CC(=O)Nc2ccccc21)C(=O)N[C@@H](C(=O)O)c1ccccc1 (stereo partly drawn)	0	0	0	0	0
O=C(CSc1nncs1)Nc1ccc(N2CCCCC2)cc1	0	0	0	?	16.4µM
CC(C)NC(=O)Cn1c(SCC(=O)N2c3ccccc3CC2C)nc2ccccc21 (stereo not drawn)	0	0	0	0	0
CCOC(=O)c1c(-c2ccccc2Cl)csc1NC(=O)c1cc(S(=O)(=O)N2CCOCC2)ccc1C	0	0	0	0	10µM
C=CCN(CC=C)CCOc1cccc2ccccc12	0	-57	0	0	0
COc1ccc(C2Nc3ccccc3C(=O)N2NC(C)=O)c(OC)c1 (stereo not drawn)	0	0	0	0	0
CCCCN(C(=O)CSc1cc(C)c2ccccc2n1)c1c(N)n(Cc2ccccc2)c(=O)[nH]c1=O	0	-59.2	0	0	0
CCN1CCN(S(=O)(=O)c2ccc(Cl)c(C(=O)N(C)C3CCCCC3)c2)CC1	0	0	0	0	0
